# In PubChem BioAssay (NCATS):
# Results filed as inconclusive are left out. The source made the active and inactive calls. Unless noted, calls follow the shape of the full dose curve.
# Assays:
# [1] = biological target: Bile acid receptor (Homo sapiens) (UniProt Q96RI1); test: qHTS assay for small molecule agonists of farnesoid X receptor signaling (AID 588527); settings: HEK293T FXR-UAS-bla, beta-lactamase ratio, 16 h; activation: stronger effect = higher value;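 also: series mostly up to about 77 µM; 0% = vehicle basal and 100% = reference agonist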
# Bile acid receptor (Homo sapiens), sequence (Q96RI1 whole entry, looked up): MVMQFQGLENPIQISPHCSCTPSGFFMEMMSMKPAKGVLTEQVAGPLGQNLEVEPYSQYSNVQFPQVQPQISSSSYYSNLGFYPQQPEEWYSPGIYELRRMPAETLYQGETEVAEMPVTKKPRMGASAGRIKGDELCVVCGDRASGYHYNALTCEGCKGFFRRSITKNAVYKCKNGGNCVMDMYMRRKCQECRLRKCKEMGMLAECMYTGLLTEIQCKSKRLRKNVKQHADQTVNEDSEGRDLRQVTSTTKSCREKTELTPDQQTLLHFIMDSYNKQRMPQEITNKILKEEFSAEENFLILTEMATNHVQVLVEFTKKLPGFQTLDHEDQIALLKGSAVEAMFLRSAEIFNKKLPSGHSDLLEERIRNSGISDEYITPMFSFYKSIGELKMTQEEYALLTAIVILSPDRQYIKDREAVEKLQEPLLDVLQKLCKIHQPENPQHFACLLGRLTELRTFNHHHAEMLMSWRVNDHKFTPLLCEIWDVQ
# In short: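 Quantitative HTS used FXR-UAS-bla HEK293T cells with 16 h compound incubation at 37 C. EC50 values came from concentration-response curves normalized to chenodeoxycholic acid.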
# [2] = biological target: Bile acid receptor (Homo sapiens) (UniProt Q96RI1); test: qHTS assay for small molecule antagonists of farnesoid X receptor signaling (AID 588526); also: potency is read from the fitted curve at half-maximal effect
# In short: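 Beta-lactamase reporter antagonist mode: HEK293T FXR-UAS-bla cells, titrated compound, CDCA stimulation, 16 h 37 C, CCF4 dye 2 h RT. Data normalized to CDCA 50 uM and DMSO; Hill-fit IC50.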
# [3] = biological target: Peroxisome proliferator-activated receptor delta (Homo sapiens) (UniProt Q03181); test: qHTS assay for small molecule agonists of peroxisome proliferator-activated receptor delta signaling (AID 588534);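 also: 0% = DMSO basal wells and 100% = positive control agonist at 10 µM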
# Peroxisome proliferator-activated receptor delta (Homo sapiens), sequence (Q03181 whole entry, looked up): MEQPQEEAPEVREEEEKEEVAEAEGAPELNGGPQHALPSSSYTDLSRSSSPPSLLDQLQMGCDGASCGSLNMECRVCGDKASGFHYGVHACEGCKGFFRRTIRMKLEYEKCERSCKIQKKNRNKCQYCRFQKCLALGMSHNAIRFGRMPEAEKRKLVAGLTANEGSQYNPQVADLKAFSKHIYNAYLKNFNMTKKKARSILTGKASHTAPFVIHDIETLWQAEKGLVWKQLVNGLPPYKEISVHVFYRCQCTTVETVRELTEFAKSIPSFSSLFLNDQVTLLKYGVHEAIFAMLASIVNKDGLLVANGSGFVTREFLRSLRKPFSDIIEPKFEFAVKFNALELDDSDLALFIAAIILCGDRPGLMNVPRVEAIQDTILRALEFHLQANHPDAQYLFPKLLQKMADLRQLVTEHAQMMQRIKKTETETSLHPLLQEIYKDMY
# In short: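 Agonist-mode qHTS; reporter cells, 5 hrs 37 C pre-incubation; compound titration, 18 hrs 37 C; CCF4 dye, 2 hrs RT; fluorescence read. EC50/efficacy via Hill fit.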
# [4] = qHTS assay for small molecule antagonists of peroxisome proliferator-activated receptor delta signaling (AID 588535; active = well fitted inhibition curve with a large enough effect in the signal ratio, with a control signal flat, not every such curve was filed as active; the % refers to the signal ratio;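 as to max response: cells co-treated with a PPAR-delta agonist as stimulator during compound exposure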); settings: HEK293T PPARd-UAS-bla, beta-lactamase FRET ratio, 18 h; 460 nm channel
# In short: (§1)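 Titrations were run on PPAR-delta-UAS-bla HEK293T cells in charcoal/dextran-stripped serum, incubated 18 h at 37 C. CCF4 fluorescence (460/530 nm) after 2 h RT; Hill equation yields IC50 and maximal response.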
# [5] = biological target: Peroxisome proliferator-activated receptor delta (Homo sapiens) (UniProt Q03181); test: as above
# In short: as §1
# [6] = biological target: Peroxisome proliferator-activated receptor gamma (Homo sapiens) (UniProt P37231); test: qHTS assay for small molecule agonists of peroxisome proliferator-activated receptor gamma signaling (AID 588536; active = well fitted curve in the direction sought with a large enough effect in the signal ratio, with a control signal flat, not every such curve was filed as active; the % refers to the signal ratio;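 also: 0% = DMSO basal wells and 100% = rosiglitazone at 2 µM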)
# Peroxisome proliferator-activated receptor gamma (Homo sapiens), sequence (P37231 whole entry, looked up): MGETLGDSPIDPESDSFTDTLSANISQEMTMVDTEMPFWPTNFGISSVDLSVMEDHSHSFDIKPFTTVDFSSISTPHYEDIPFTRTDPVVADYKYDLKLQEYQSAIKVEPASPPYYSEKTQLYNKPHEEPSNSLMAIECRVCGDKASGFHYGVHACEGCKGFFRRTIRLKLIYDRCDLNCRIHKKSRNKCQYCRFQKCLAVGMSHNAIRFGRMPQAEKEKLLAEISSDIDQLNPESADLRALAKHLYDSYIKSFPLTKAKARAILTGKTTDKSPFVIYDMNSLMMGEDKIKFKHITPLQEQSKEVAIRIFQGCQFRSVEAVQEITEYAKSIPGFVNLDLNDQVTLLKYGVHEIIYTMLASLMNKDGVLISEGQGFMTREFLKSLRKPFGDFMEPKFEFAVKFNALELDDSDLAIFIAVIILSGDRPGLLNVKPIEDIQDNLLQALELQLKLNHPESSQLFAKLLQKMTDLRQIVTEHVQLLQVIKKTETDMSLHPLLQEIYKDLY
# In short: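 Using GeneBLAzer HEK293 cells, response was quantified by CCF4 fluorescence and normalized between basal DMSO (0%) and rosiglitazone 2 uM (100%); curves yielded half-maximal stimulation concentration and efficacy.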
# [7] = biological target: Vitamin D3 receptor (Homo sapiens) (UniProt P11473); test: qHTS assay for small molecule antagonists of vitamin D receptor signaling (AID 588541);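 also: receptor activated by calcitriol during compound treatment; series mostly up to about 77 µM; % is scaled to controls: 0 for no effect and ±100 for the full control effect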
# Vitamin D3 receptor (Homo sapiens), sequence (P11473 whole entry, looked up): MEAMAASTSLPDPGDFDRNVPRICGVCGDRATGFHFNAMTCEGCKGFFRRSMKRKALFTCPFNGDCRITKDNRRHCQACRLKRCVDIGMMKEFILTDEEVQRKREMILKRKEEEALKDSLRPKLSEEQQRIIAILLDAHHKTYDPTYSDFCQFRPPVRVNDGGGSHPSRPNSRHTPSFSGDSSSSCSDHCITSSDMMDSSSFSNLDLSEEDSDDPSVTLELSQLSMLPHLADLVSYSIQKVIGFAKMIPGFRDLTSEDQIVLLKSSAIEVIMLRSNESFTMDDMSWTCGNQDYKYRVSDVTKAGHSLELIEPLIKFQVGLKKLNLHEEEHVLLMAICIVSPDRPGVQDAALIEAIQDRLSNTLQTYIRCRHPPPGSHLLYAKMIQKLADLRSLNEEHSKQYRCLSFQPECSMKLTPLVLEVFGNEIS
# In short: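 Antagonist-mode beta-lactamase reporter assay: HEK293T VDR-UAS-bla cells were exposed to titrated compound alongside 1-alpha,25-dihydroxyvitamin D3 at 3 nM final for 16 h. Values were normalized to the 50 nM agonist control and DMSO basal, with IC50 and efficacy from Hill equation fits.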
# [8] = biological target: Vitamin D3 receptor (Homo sapiens) (UniProt P11473); test: qHTS assay for small molecule agonists of vitamin D receptor signaling (AID 588543);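 also: 0% = DMSO basal and 100% = reference agonist control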
# In short: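 qHTS in agonist mode: compound titrations stimulate a VDR-driven β-lactamase reporter in HEK293T cells over 16 h at 37 °C. Response normalized to 50 nM 1α,25-dihydroxyvitamin D3 = 100%, DMSO = 0%; Hill fitting gives EC50 and maximal response.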
# [9] = qHTS assay for small molecule agonists of retinoid X receptor alpha signaling (AID 588544); settings: HEK293T RXRa-UAS-bla, beta-lactamase reporter, 18 h; 530 nm emission;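 as to activation: 0% = DMSO basal wells and 100% = reference agonist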
# [10] = biological target: Retinoic acid receptor RXR-alpha (Homo sapiens) (UniProt P19793); test: as above
# Retinoic acid receptor RXR-alpha (Homo sapiens), sequence (P19793 whole entry, looked up): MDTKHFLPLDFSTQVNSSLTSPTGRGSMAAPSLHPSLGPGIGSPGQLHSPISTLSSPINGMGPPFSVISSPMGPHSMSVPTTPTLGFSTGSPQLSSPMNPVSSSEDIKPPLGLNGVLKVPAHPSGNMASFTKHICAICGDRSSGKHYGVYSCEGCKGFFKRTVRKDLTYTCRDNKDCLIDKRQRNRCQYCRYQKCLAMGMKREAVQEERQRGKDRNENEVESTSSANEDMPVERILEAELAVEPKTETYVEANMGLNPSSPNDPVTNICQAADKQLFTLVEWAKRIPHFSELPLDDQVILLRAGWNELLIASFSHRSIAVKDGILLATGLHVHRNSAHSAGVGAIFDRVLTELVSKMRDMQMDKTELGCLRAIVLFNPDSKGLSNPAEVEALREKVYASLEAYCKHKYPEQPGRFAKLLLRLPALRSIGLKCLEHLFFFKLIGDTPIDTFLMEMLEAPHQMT
# [11] = biological target: Thyroid hormone receptor beta (Homo sapiens) (UniProt P10828); test: qHTS assay for small molecule agonists of thyroid hormone receptor beta signaling (AID 588545);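 also: 0% = DMSO only and 100% = 10 nM T3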
# Thyroid hormone receptor beta (Homo sapiens), sequence (P10828 whole entry, looked up): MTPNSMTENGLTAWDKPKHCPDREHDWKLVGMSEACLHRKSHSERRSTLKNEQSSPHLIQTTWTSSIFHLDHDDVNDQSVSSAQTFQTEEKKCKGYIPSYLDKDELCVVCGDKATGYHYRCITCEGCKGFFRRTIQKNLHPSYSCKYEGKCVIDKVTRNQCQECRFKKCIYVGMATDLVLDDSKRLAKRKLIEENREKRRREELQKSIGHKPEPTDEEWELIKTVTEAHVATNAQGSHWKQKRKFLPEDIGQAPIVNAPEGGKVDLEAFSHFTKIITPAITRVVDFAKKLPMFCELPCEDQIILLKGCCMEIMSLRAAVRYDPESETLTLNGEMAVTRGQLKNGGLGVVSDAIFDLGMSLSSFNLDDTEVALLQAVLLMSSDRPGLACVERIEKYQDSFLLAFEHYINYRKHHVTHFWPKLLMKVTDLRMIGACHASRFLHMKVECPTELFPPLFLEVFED
# In short: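 TR-UAS-bla GripTite HEK 293 cells (2500/well, medium with 2% charcoal/dextran FBS) were treated in agonist mode for 18 h at 37 C, titrated. Beta-lactamase was read by CCF4 ratio after 2 h; normalized to 10 nM T3 (100%) and DMSO, Hill-fitted for EC50 and efficacy.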
# [12] = qHTS assay for small molecule antagonists of retinoid X receptor alpha signaling (AID 588546; active = well fitted inhibition curve with a large enough effect in the signal ratio, with a control signal flat, not every such curve was filed as active; the % refers to the signal ratio;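 also: cells stimulated with 9-cis-retinoic acid as agonist; % is scaled to controls: 0 for no effect and ±100 for the full control effect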); settings: HEK293T RXRa-UAS-bla, beta-lactamase ratio, antagonist mode; measured here: W530 green channel, cytotoxicity proxy
# In short: (§2)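 Beta-lactamase reporter inhibition, read as CCF4 fluorescence ratio (ex 405, em 460/530 nm) after 2 h at RT. HEK293T UAS-bla cells, 2500/well, were stimulated with 9-cis-RA at 500 or 100 nM final alongside test compound for 18 h at 37 C.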
# [13] = biological target: Retinoic acid receptor RXR-alpha (Homo sapiens) (UniProt P19793); test: as above; settings: HEK293T RXRa-UAS-bla, beta-lactamase ratio, antagonist mode
# In short: as §2
# [14] = biological target: Thyroid hormone receptor beta (Homo sapiens) (UniProt P10828); test: qHTS assay for small molecule antagonists of thyroid hormone receptor beta signaling (AID 588547; active = well fitted inhibition curve with a large enough effect in the signal ratio, with a control signal flat, not every such curve was filed as active; the % refers to the signal ratio;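 also: cells stimulated with 0.4 nM T3 agonist during compound exposure; series mostly up to about 77 µM; % is scaled to controls: 0 for no effect and ±100 for the full control effect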); settings: TR-UAS-bla HEK293, beta-lactamase ratio, antagonist mode, 18 h
# In short: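 Inhibition of T3-driven (0.4nM final) beta-lactamase reporter activity was measured over 0.59 nM to 92 uM compound after 18 h at 37 C. The cells were GripTite HEK293 TR-UAS-bla in charcoal/dextran-stripped serum, with CCF4 ratio read-out and IC50 from Hill fits.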
# [15] = qHTS assay for small molecule agonists of the antioxidant response element (ARE) signaling pathway (AID 651741; active = well fitted activation curve with a large enough effect in the signal ratio; the % refers to the signal ratio; also: potency is read from the fitted curve at half-maximal effect; as to activation: % of control where 0% means no effect)
# In short: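 Beta-lactamase reporter under ARE control in HepG2 cells, 2,000 per well, was induced by 16 h compound treatment at 37 C. Read-out was fluorescence from LiveBLAzer B/G FRET substrate after 2 h at room temperature.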
# [16] = qHTS assay for small molecule activators of the p53 signaling pathway (AID 651743; active = well fitted activation curve with a large enough effect in the signal ratio, not every such curve was filed as active; the % refers to the signal ratio; also: series mostly up to about 92 µM; % of control where 0% means no effect); settings: HCT-116 p53RE-bla, beta-lactamase FRET ratio, 16 h; activation: stronger effect = higher value
# In short: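 After 16 hours compound treatment at 37 C, HCT-116 cells stably expressing p53RE-driven beta-lactamase were loaded with LiveBLAzer B/G FRET substrate for 2 hours at room temperature. Fluorescence intensity served as the p53 activation read-out.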
# [17] = qHTS assay for small molecule activators of the nuclear factor-kappa B (NF-kB) signaling pathway (AID 651749; active = well fitted activation curve with a large enough effect in the signal ratio; the % refers to the signal ratio; also: series mostly up to about 77 µM; % of control where 0% means no effect); settings: NF-kB-bla ME-180 cells, beta-lactamase FRET ratio, 16 h; activation: stronger effect = higher value
# In short: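 Activation measured after 16 hr compound treatment at 37C, 5% CO2, of 2,000 ME-180 cells/well stably expressing an NF-kB response element–driven beta-lactamase reporter, via FRET-disruption fluorescence.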
# [18] = qHTS assay for environmental chemicals that activate the Aryl hydrocarbon Receptor (AhR) signaling pathway (AID 651777; active = well fitted curve in the direction sought with a large enough effect; an effect the other way counts as inactive or inconclusive; also: % of control where 0% means no effect; nearly all actives have a fitted effect of over 15% in size); settings: 1A2-DRE human hepatoma cells, luciferase, 24 h; activation: stronger effect = higher value
# In short: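 Quantitative HTS in stably transfected human liver-derived cells whose luciferase gene sits downstream of the CYP1A2 promoter and dioxin response element. After 24 hr exposure at 37 C, One-Glo luminescence was measured.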
# [19] = biological target: Peroxisome proliferator-activated receptor alpha (Homo sapiens) (UniProt Q07869); test: qHTS assay for small molecule agonists of the peroxisome proliferator-activated receptor alpha (PPARalpha) signaling pathway (AID 651778; active = well fitted curve in the direction sought with a large enough effect; an effect the other way counts as inactive or inconclusive; also: % of control where 0% means no effect); settings: PathHunter PPARalpha complementation, chemiluminescence, 6 h; max response: stronger effect = higher value
# Peroxisome proliferator-activated receptor alpha (Homo sapiens), sequence (Q07869 whole entry, looked up): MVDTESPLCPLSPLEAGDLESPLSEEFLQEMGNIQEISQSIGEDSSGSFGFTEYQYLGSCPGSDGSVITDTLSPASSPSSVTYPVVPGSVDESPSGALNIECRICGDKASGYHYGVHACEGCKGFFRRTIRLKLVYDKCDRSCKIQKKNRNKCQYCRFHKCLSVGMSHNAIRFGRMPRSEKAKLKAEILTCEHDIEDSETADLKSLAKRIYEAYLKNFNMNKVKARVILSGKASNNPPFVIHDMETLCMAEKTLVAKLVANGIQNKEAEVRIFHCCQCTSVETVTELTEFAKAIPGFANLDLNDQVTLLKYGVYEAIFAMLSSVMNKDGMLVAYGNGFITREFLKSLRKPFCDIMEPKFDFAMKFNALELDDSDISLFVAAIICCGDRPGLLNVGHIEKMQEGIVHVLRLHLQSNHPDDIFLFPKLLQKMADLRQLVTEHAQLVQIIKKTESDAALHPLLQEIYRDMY
# In short: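 Chemiluminescence from complemented enzyme reported PPARalpha activation in cells after 6 hr of compound treatment at 37 C. The detection reagent was incubated for 60 min at room temperature, and compounds were scored as agonists.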
# [20] = qHTS assay for small molecule agonists of the antioxidant response element (ARE) signaling pathway measured by Nrf2-dependant transcriptional activity - cell viability counter screen (AID 720653; active = well fitted curve in the direction sought with a large enough effect in the repeat runs; an effect the other way counts as inactive or inconclusive; also: % is scaled to controls: 0 for no effect and ±100 for the full control effect); settings: ARE-bla HepG2 viability, CellTiter-Glo ATP luminescence, 16 h; max response: stronger effect = lower value
# In short: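 Cytotoxicity counter screen: intracellular ATP quantified by CellTiter-Glo luminescence in the same ARE-bla HepG2 plates, after 16 h compound exposure and a 2 h beta-lactamase substrate step.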
# [21] = qHTS assay for cell viability of HEK293 cells (AID 743288; active = well fitted curve in the direction sought with a large enough effect; an effect the other way counts as inactive or inconclusive; also: % is scaled to controls: 0 for no effect and ±100 for the full control effect; nearly all actives have a fitted effect of over 50% in size); settings: ATP luminescence (CellTiter-Glo), 18 h; max response: stronger effect = lower value
# In short: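 Quantitative high-throughput screen: compounds were pinned onto parental HEK293 cells (2,000 per well) after a minimum 5 h settling at 37 C, incubated 18 h at 37 C, and intracellular ATP measured by luciferase luminescence.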
# [22] = qHTS assay for cell viability of the p53RE-bla HCT-116 cell line (AID 743292; active = well fitted curve in the direction sought with a large enough effect; an effect the other way counts as inactive or inconclusive; also: % is scaled to controls: 0 for no effect and ±100 for the full control effect; nearly all actives have a fitted effect of over 55% in size)
# In short: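 Viability of compound-treated p53RE-bla HCT-116 cells is taken from ATP-dependent luciferase luminescence. Treatment lasts 16 h at 37 C after a 5 h settling period; detection follows 30 min at room temperature.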
# [23] = biological target: Nuclear receptor subfamily 1 group I member 2 (Rattus norvegicus) (UniProt Q9R1A7); test: qHTS assay for small molecule activators of the rat pregnane X receptor (rPXR) signaling pathway (AID 651751; call rule not given here; also: 0% is about no effect); settings: rPXR reporter cells, luciferase (One-Glo), 24 h
# Nuclear receptor subfamily 1 group I member 2 (Rattus norvegicus), sequence (Q9R1A7 whole entry, looked up): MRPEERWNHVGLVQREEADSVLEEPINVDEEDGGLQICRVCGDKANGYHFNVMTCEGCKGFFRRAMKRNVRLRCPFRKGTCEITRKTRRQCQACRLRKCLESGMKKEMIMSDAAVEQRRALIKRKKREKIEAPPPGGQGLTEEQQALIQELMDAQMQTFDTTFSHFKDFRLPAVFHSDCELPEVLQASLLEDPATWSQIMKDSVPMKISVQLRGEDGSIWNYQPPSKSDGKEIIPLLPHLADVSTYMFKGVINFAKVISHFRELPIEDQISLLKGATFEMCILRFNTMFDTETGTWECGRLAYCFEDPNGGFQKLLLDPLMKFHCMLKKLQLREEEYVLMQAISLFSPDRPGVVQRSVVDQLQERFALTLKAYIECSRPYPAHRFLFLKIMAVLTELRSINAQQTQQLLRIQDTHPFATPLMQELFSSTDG
# [24] = biological target: Glucocorticoid receptor (Homo sapiens) (UniProt P04150); test: qHTS assay for small molecule agonists of glucocorticoid receptor signaling (AID 588532; active = well fitted curve in the direction sought with a large enough effect in the signal ratio, with a control signal flat; the % refers to the signal ratio;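 also: 100% = dexamethasone at 0.1 µM and 0% = DMSO only wells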); settings: HeLa MMTV-bla, beta-lactamase ratio, agonist, 18 h; activation: stronger effect = higher value, percent of dexamethasone control, DMSO zero
# Glucocorticoid receptor (Homo sapiens), sequence (P04150 whole entry, looked up): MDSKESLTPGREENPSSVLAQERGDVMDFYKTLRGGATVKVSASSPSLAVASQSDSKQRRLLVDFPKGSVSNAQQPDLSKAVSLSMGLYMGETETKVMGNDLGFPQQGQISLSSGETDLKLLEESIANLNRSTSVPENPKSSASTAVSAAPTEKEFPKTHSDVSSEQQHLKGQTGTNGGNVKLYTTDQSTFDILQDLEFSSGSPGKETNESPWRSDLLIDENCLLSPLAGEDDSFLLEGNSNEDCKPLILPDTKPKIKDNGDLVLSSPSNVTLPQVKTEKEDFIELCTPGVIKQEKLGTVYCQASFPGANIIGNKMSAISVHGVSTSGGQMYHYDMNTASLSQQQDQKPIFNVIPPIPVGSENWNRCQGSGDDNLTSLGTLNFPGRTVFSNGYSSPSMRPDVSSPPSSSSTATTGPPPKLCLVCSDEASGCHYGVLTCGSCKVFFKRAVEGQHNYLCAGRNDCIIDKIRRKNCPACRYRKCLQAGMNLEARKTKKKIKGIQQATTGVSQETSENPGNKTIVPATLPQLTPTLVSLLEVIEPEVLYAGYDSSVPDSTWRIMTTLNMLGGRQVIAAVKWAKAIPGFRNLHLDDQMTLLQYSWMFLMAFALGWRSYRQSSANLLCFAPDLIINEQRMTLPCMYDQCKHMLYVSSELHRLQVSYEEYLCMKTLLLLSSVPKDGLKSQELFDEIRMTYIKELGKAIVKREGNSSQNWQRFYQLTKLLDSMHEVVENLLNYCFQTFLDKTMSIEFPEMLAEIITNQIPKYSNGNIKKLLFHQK
# In short: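 Using MMTV-bla HeLa cells in medium with 1% stripped FBS and 25 mM HEPES, compounds were titrated and incubated overnight-length (18 h). Beta-lactamase cleavage of CCF4 was quantified by dual-emission fluorescence.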
# [25] = qHTS assay for small molecule activators of the human pregnane X receptor (PXR) signaling pathway (AID 720659; call rule not given here; also: 0% is about no effect)
# [26] = biological target: Peroxisome proliferator-activated receptor gamma (Homo sapiens) (UniProt P37231); test: qHTS assay for small molecule antagonists of peroxisome proliferator-activated receptor gamma signaling (AID 588537; active = well fitted inhibition curve with a large enough effect in the signal ratio, with a control signal flat, not every such curve was filed as active; the % refers to the signal ratio;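 also: reporter cells co-stimulated with 50 nM rosiglitazone agonist during compound treatment; % of control where 0% means no effect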)
# In short: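 Antagonist-mode β-lactamase reporter screen run as a titration series. HEK293 PPARγ-UAS-bla cells are stimulated with rosiglitazone (50 nM final) for 16 h, then CCF4 is read at 460/530 nm. Data are scaled between DMSO and rosiglitazone and fitted to the Hill equation.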
# [27] = qHTS assay for small molecule agonists of the antioxidant response element (ARE) signaling pathway measured by Nrf2-dependant transcriptional activity (AID 720636; active = well fitted curve in the direction sought with a large enough effect in the repeat runs; an effect the other way counts as inactive or inconclusive; also: % of control where 0% means no effect)
# In short: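 Quantitative HTS format in HepG2 cells stably expressing an ARE-luciferase reporter; 16 hr compound treatment at 37 C, luciferase signal detected with ONE-Glo.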
compound,measurement,setting,value
CCCCCCCCCCO,activation,[1],-3.92% (inactive)
CC1(C(=O)Nc2ccc(O)c(Cl)c2Cl)CCCCC1,Potency,[2],inactive
same,outcome,[3],inactive
same,max response,[4],11.8%
same,Potency,[5],inactive
same,Potency,[6],inactive
same,Potency,[7],inactive
same,outcome,[8],inactive
same,max response,[9],-10.8%
same,Potency,[10],inactive
same,Potency,[11],inactive
same,max response,[12],-23.6%
same,max response,[13],-4.55% (inactive)
same,activity change % (negative = inhibition),[14],15.7% (inactive)
same,Potency,[15],30.6 µM (active)
same,activation,[16],0.119% (inactive)
same,activation,[17],0.744% (inactive)
same,activation,[18],0.158% (inactive)
same,max response,[19],3.06% (inactive)
same,max response,[20],4.3% (inactive)
same,max response,[21],-8.66% (inactive)
same,Potency,[22],inactive
same,max response,[23],1.26% (inactive)
O=C/C(Cl)=C(/Cl)C(=O)O,Potency,[2],44.7 µM (active)
same,activation,[24],-13.8% (inactive)
same,outcome,[8],inactive
same,Potency,[11],inactive
same,Potency,[15],30.6 µM (active)
same,activation,[17],1.31% (inactive)
same,activation,[18],5.71% (inactive)
same,max response,[19],-1.15% (inactive)
same,max response,[20],-4.23% (inactive)
same,Potency,[22],inactive
same,max response,[23],-11.2% (inactive)
same,outcome,[25],inactive
CCC(C)(c1ccc(O)cc1)c1ccc(O)cc1,Potency,[2],inactive
same,activation,[1],1.29% (inactive)
same,Potency,[6],inactive
same,Potency,[26],inactive
same,max response,[9],3.09%
same,Potency,[10],inactive
same,Potency,[11],inactive
same,activity change % (negative = inhibition),[14],5.47% (inactive)
same,Potency,[15],54.5 µM (active)
same,activation,[16],-1.26% (inactive)
same,activation,[17],-1.76% (inactive)
same,activation,[18],-1.12% (inactive)
same,max response,[19],-1.57% (inactive)
same,Potency,[27],inactive
same,max response,[20],-14.2% (inactive)
same,max response,[21],-0.148% (inactive)
same,Potency,[22],inactive
same,max response,[23],-0.68% (inactive)
COCC(=O)N(c1c(C)cccc1C)N1CCOC1=O,Potency,[2],inactive
same,activation,[1],-0.109% (inactive)
same,outcome,[3],inactive
same,max response,[4],-6.17%
same,Potency,[5],inactive
same,Potency,[7],inactive
same,max response,[9],-6.63%
same,Potency,[10],inactive
same,Potency,[11],inactive
same,max response,[12],-10.4%
same,max response,[13],4.82% (inactive)
same,Potency,[15],inactive
same,activation,[16],-3.26% (inactive)
same,activation,[17],-1.88% (inactive)
same,max response,[19],0.278% (inactive)
same,Potency,[27],inactive
same,max response,[20],1.06% (inactive)
same,max response,[21],2.38% (inactive)
same,Potency,[22],inactive
same,max response,[23],3.21% (inactive)
same,outcome,[25],inactive
